Results reported in ChEMBL document CHEMBL3988442, “University of Dundee, Small-Polar-MMV Screening Library” (2021).
Out of some 48,000 compounds screened, about 13,000 (27%) showed an effect of 50% or more. This is one part of the list.

system: Wolbachia pipientis; assay: Anti-Wolbachia Cell-Based Screen; type: functional; design: scale not given: in the data most compounds retested in dose-response had high values; conditions: 5 µM

SMILES | Percent Effect [%]
CC(C)[C@H](N)C(=O)N1CCSc2ccccc2C1.Cl | 101.9
O=C(COc1cccc(Br)c1)N1CCN(c2nccs2)CC1 | 20.8
O=C1N(c2ccc(Cl)cc2)Cc2nc(=O)[nH]n21 | -10.7
Cn1c(NC(=O)CCS(=O)(=O)C2CCCC2)nc2cc(Cl)ccc21 | 1.786
CC(C)NC(=O)N1CCC2(CCCO2)C1 (stereo not drawn) | 5.792
CN1[C@H](CO)C[C@H](CNCc2ccc(CO)o2)[C@@H]1c1ccccc1F | -6.438
CC(C)c1ncc2c(n1)CN(Cc1cccc3c1OCCO3)CC2 | 21.53
CCOc1ccccc1OC1CCN(C(=O)c2ccc(=O)[nH]n2)CC1 | -11.25
CCc1ncnc2c1CCN(S(=O)(=O)c1ccccc1)CC2 | 113.2
CCC1c2ccsc2CCN1C(=O)NCCNc1ncccn1 (stereo not drawn) | 9.072
O=C(O)c1cc(-c2cccnc2)cc(S(=O)(=O)N2CCCCCC2)c1 | -2.874
Cc1cccc(Cn2ccc(NS(C)(=O)=O)n2)c1 | -2.498
Cc1cc(C)n(Cc2cc(C(=O)N3CCCC3c3ccccn3)n[nH]2)n1 (stereo not drawn) | 101.3
c1ccc2c(c1)CC(CNCc1ccncc1)(N1CCCCC1)C2 | -2.88
COCCOc1ccc(NC(=O)C2CC(=O)N(C3CC3)C2)cn1 (stereo not drawn) | 124.3
CC1=N[C@@]2(CC[C@@H]3CN(CC(=O)N(C)C)C[C@@H]32)C(=O)N1CC(C)C.O=C(O)C(F)(F)F | 6.41
O=C(Cc1ccc2c(c1)OCO2)N1CCCN(c2nccs2)CC1 | -6.237
CC(=O)N(Cc1noc(C2CC2)n1)C1CCN(Cc2ccccc2)C1 (stereo not drawn) | 96.7
CS(=O)(=O)N1CCc2[nH]cnc2C12CCN(C1CCOCC1)CC2 | 0.6109
Cc1cccc(C(=O)N2CCn3cnc(COCC4CC4)c3C2)n1 | -8.525
CC(=O)N1CCN(c2ccccc2CNc2cncc(C)c2)CC1 | -7.391
CCn1ccc(NC(=O)CN2C(=O)CC(C)(C)c3ccccc32)n1 | 127.7
CC1(C(=O)NCCN2CCCCC2)CCCN1C(=O)c1ccccc1 (stereo not drawn) | 0.8057
O=C(NC[C@H]1OC[C@@H](NC2CCOCC2)[C@@H]1O)c1cccs1 | -3.226
O=S(=O)(CCNC1CCc2ncnn2C1)c1ccc(Cl)cc1 (stereo not drawn) | 86.02

SMILES | Percent Effect [%]
CNC(=O)c1ccc(N(C)C2CCC2)nn1 | -0.7532
Cc1ccc(CC(=O)N(CC2CN(C)CCO2)c2nccs2)cn1 (stereo not drawn) | 90.15
CCn1cnnc1CN(C)C(=O)C1CCC(=O)N(CC2CCCCC2)C1 (stereo not drawn) | 6.192
Cn1cc(CN2CC3(CCN(Cc4ccsc4)C3)C2)cn1 | -4.449
Cc1cnc(N2CC3(CCN(S(=O)(=O)C4CC4)C3)C2)nc1.O=C(O)C(F)(F)F | -3.978
CC(C)C(C(=O)N1CCCN(Cc2cnn(C)c2)CC1)n1cncn1 (stereo not drawn) | -6.037
CC(C)CN1CCN(Cc2nc3ccccc3[nH]2)[C@H]2CS(=O)(=O)C[C@H]21 | -2.653
O=C1CC2(CCN(Cc3ncc[nH]3)CC2)CN1Cc1cc(F)cc(F)c1 | 5.031
Cc1cc(C[C@@H]2COC[C@@H]2NC(=O)CN2CCCCCC2)on1 | 40.3
Cn1c(C2CC2)nc2cc(NC(=O)C3CCOC3)ccc21 (stereo not drawn) | -8.416
CC(c1ccc(F)cc1)n1ccnc1-c1cc2n(n1)CCCNC2 (stereo not drawn) | -9.513
Cc1ccc(CC(=O)Nc2ccc(CS(C)(=O)=O)c(F)c2)cc1 | -3.383
O=C(O)C(F)(F)F.O=S(=O)(C1CC1)N1C[C@H]2CCC[C@@]2(COc2ccccn2)C1 | 2.736
COc1ncccc1CNC(=O)c1csc(Br)c1 | -3.895
CCSc1ncc(CN2CCN(c3nc(C)ncc3C)CC2)cn1 | 0.05242
CCn1cc(CN2C[C@H]3CC[C@@H]2CN(C(=O)c2ccncc2)C3)cn1 | 5.818
Cc1nn(C)c(C)c1C(=O)NCc1cccnc1OC1CCCC1 | 2.821
Cc1cc(C(=O)N2CCn3cnc(COCC4CC4)c3C2)no1 | -11.47
O=C(CCn1c(=O)oc2ccccc21)NCC(O)c1ccc(F)c(F)c1 (stereo not drawn) | 132.5
COC(=O)c1ccc(C(=O)NS(=O)(=O)c2cncc(Br)c2)cc1 | -17.99
CC[C@H](CO)NC(=O)c1coc(COc2ccccc2F)n1 | -31.99
Cc1nn(C)c(NC(=O)C2SCCc3ccccc32)c1C (stereo not drawn) | -51.32
Cn1nc(C2CN(C(=O)c3cccnc3)C2)c2nccnc21 | 106.4
O=C(CC1CCCC1)NCCn1ccc(-c2ccccn2)n1 | -10.47
CC[C@H]1N(Cc2ccc(OC)cc2)CCC[C@]12CCC(=O)N2C | 102.5

SMILES | Percent Effect [%]
Cc1csc(C2CCCCN2C(=O)CCn2cncn2)n1 (stereo not drawn) | 8.818
Cc1ccsc1CN1CC[C@H]2O[C@H](C(=O)N3CCCO3)CC[C@H]21 | -0.787
O=C1NCC(c2ccc(Cl)cc2)Cc2[nH]c(CCN3CCOCC3)nc21 (stereo not drawn) | 104.7
Cn1ccnc1C(=O)NC[C@H]1OC[C@@H]2CCN(S(C)(=O)=O)C[C@@H]21 | -43.59
Cc1ccc(N2CCCC3(COCCN(c4cnccn4)C3)C2)nn1 (stereo not drawn) | 122.4
Cc1noc([C@]23COC[C@H]2CN(C(=O)N2CCCC2)C3)n1 | 106.7
COCc1cncc2c1CCN(C(=O)c1ccc(C)o1)C2 | -6.966
Cc1occc1C(=O)Nc1cc(N2CCNC2=O)ccc1Cl | -16.86
OCc1ccc(OCC(F)(F)F)cc1 | 0.2216
COc1cnc(N2C[C@@H](CN3CCOCC3)[C@@H](CO)C2)nc1 | -6.772
Fc1ccc(-c2n[nH]cc2-c2ccnc(NCCN3CCCC3)n2)cc1 | 7.952
CCn1cc(CNCc2ccc(C(=O)OC)cc2)c(C)n1 | 153.8
Cc1cnc(N)nc1N1CCN(CCCO)CC1 | -5.518
O=C(c1c[nH]cn1)N1CCCn2c(nnc2Cn2cccc2)C1 | 4.942
O=C(CCC1CCN(C(=O)c2csnn2)CC1)NCc1cccc(Cl)c1 | -4.206
CCCNC(=O)Cn1c(-n2nc(C)cc2C)nc(CCC)cc1=O | 109.3
NC(=O)C(NC(=O)c1cc(Br)c[nH]1)c1ccccc1 (stereo not drawn) | 0.3716
Cn1cc(CC2CCN(C(=O)NCc3csc(C4CC4)n3)C2)cn1 (stereo not drawn) | 102.9
CN1CCN(Cc2cn3c(n2)CN(Cc2ccccn2)CC3)CC1 | 100
C1CC(N2Cc3nnn(CC4CC4)c3C(COCC3CC3)C2)C1.O=C(O)C(F)(F)F (stereo not drawn) | 96.7
CNc1cc(CCNS(=O)(=O)c2ccccc2)nc(-c2ccccn2)n1 | 105
CC1CCCN(C(=O)c2ncncc2Cl)C1 (stereo not drawn) | -8.48
CC(=O)c1cccc(NC(=O)N2CCCCC2CN2CCCC2=O)c1 (stereo not drawn) | -4.61
CN(C)CCN1CC(C(=O)N2CCC(c3nccn3C)CC2)CC1=O (stereo not drawn) | 2.201
COc1ccc(-c2ccnc3nc(N4CCCCC4)[nH]c(=O)c23)cc1 | 107.2

SMILES | Percent Effect [%]
Cc1nc(C2CCCN2C(=O)CNS(C)(=O)=O)no1 (stereo not drawn) | -1.869
CN(Cc1nccn1C)S(=O)(=O)Cc1cccc(C#N)c1 | 6.063
O=C(O)C(F)(F)F.O=C([C@@H]1CC[C@@H]2[C@@H](CCN2Cc2cccc(F)c2)O1)N1CCCCO1 | -25.86
Cc1cnn(Cc2cc(F)ccc2F)c1NC(=O)C1CCOCC1 | -4.081
NC(=O)N1CCC2(CCN(C(=O)c3cccnc3)CC2)C1.O=C(O)C(F)(F)F | 118.8
CN1CCN(C(=O)C2CCCN2c2ncnc3ccsc23)CC1 (stereo not drawn) | -5.799
Cc1cc(C(=O)N(C)Cc2ccoc2)c(NC(=O)C(C)(C)C)s1 | -2.438
Cc1ccc(-c2nnc(CN3CCOC(Cn4cccn4)C3)o2)cc1 (stereo not drawn) | -8.169
CCC(C)c1ccc(NC(=O)C2CCN(C(=O)N(C)C)CC2)cc1 (stereo not drawn) | -1.822
C[C@@H]1CN(c2ccc(Cl)cn2)C[C@@]1(O)C1CC1 | 109.5
CCN1CCN(C(=O)c2cc(C(=O)OC)nn2-c2ccccc2)CC1 | -11.35
CC(=O)Nc1c(C)cnn1Cc1cc(F)ccc1F | -3.865
Cc1cc(C(=O)N2CCc3ncnc(-c4cnn(C)c4)c3CC2)no1 | 110.1
O=C(NCCNc1ccc(C(F)(F)F)cn1)c1ccc(Br)cc1F | 1.294
CN1C[C@H](O)C[C@H]1c1nc(-c2ccc3c(c2)OCO3)no1 | -5.095
CC[C@H](C)Cn1nc(C2CCNCC2)n(Cc2ccccc2)c1=O | -2.943
Cc1nn(C)c(C)c1CNCc1ccnc(N2CCOCC2)c1 | 7.637
NC(=O)C1CCCN(S(=O)(=O)c2cnn(-c3ccccc3)c2)C1 (stereo not drawn) | 5.842
Cn1cccc1C(=O)N1CCC2(CCCN2S(C)(=O)=O)CC1 | -6.458
CCOCC1CN(C(=O)N(C)C)Cc2nnn(CC3CC3)c21 (stereo not drawn) | -7.85
CNC(=O)CCc1cc(C)nc(C2CCCCN2)n1 (stereo not drawn) | 122.2
Cn1ncnc1NS(=O)(=O)c1ccc(F)cc1 | -13.8
O=C1[C@H]2CC[C@H](CN(Cc3ccccc3OC(F)F)C2)N1CC1CC1 | -16.02
